Screening data deposited in PubChem by several laboratories.
An excerpt weighted towards active compounds, which were near 2.1% of everything screened.
PLC-beta3 inh: PLC-beta3 (human) inhibition, primary screen | Q01970 | Purified PLC-beta3, fluorogenic substrate, fluorescence | inhibition, % at 12.2 µM | 370,000 compounds, 0.18% hits | AID 720704; in the data active = inhibition above about 11%
ADAM17 inh: inhibitors of human ADAM17 | inhibition, % at 6.95 µM | 370,000 compounds, 0.83% hits | AID 720648 | recombinant ADAM17, EDANS/DABCYL FRET peptide cleavage;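 active = inhibition above the mean of compounds lying between control limits plus 3 SD, set per campaign, cut at about 8.5% in these data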
PLCg1 inh: inhibitors of human phospholipase C gamma1. P19174. purified PLC-gamma1, fluorogenic substrate, fluorescence. inhibition, % at 12.2 µM. 370,000 compounds, 0.84% hits
Target sequence (P19174 whole entry, looked up): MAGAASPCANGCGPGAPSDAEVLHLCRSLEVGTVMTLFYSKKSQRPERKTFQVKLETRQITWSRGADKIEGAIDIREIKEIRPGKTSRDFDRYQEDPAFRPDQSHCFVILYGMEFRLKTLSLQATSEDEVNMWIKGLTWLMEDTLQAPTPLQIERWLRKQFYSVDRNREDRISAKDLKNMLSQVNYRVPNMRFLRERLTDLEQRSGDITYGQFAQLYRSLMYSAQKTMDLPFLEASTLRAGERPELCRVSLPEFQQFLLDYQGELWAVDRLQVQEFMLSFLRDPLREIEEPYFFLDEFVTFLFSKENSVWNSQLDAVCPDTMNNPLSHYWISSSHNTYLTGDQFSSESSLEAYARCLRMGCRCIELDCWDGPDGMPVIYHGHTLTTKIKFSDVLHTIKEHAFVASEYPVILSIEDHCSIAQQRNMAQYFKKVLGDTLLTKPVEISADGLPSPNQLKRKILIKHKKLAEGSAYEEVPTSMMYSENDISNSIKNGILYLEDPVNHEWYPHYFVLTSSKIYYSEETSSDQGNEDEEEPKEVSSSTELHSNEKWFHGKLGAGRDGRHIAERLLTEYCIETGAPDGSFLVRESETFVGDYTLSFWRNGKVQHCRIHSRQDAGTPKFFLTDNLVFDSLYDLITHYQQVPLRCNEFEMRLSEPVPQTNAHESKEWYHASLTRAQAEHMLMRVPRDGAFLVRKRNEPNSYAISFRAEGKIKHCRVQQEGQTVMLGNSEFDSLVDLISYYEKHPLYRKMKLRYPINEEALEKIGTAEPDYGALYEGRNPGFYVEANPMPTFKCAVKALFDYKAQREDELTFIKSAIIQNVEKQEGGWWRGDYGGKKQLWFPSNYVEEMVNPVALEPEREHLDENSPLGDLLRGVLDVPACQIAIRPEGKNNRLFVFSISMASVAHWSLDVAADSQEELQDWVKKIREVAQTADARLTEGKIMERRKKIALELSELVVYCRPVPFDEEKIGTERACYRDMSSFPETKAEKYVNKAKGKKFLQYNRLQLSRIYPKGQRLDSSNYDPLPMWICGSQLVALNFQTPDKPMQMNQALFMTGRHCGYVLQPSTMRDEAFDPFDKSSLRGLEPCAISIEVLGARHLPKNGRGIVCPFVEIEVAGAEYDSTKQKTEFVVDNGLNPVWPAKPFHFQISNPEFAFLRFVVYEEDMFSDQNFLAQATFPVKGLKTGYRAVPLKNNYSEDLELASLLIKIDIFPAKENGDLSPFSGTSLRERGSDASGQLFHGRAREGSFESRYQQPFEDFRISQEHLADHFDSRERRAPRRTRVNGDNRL
Rce1 inh: blocks yeast Ras-converting enzyme. Q03530. yeast membranes, quenched prenylated peptide cleavage fluorescence. calls only. 290,000 compounds, 0.27% hits;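 active = fall in fluorescence gain of 50% or more versus controls, with final raw signal at or below 3038400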
ADAM10 inh: inhibits human ADAM10 | 370,000 compounds, 0.62% hits | inhibition, % at 7 µM | AID 720582 | recombinant ADAM10, EDANS/DABCYL FRET peptide cleavage, 3 h;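 active = inhibition above a per-campaign cutoff equal to the mean of compounds falling between control-based bounds plus 3 SD, cut at about 20% in these data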
ADAM10 ctr: counter-screen for ADAM17 exosite inhibitors: inhibitors of human ADAM10. shares compounds with ADAM17 inh. recombinant ADAM10, EDANS/DABCYL FRET peptide cleavage, 3 h. inhibition, % at 6.95 µM. 2,900 compounds, 47% hits. AID 743256;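 active = mean inhibition over the triplicate runs exceeds the activity threshold set in the earlier primary screen, cut at about 20% in these data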
ADAM17 confirm: human ADAM17 inhibition, confirmation. shares compounds with ADAM17 inh. recombinant ADAM17, EDANS/DABCYL QFRET peptide cleavage. inhibition, % at 6.95 µM. 2,900 compounds, 65% hits. AID 743257;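 active = mean inhibition across replicates above the hit cutoff set in the primary screen, cut at about 8.5% in these data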
PLCgamma1 ctr: counter-screen for PLC-beta3 inhibitors: inhibitors of human PLC-gamma1 | shares compounds with PLCg1 inh | purified PLC-gamma1, fluorogenic substrate, fluorescence | inhibition, % at 12.3 µM | 3,300 compounds, 3.1% hits | AID 743258
PLCbeta3 conf: confirmation of human PLC-beta3 inhibitors | inhibition, % at 12.3 µM | AID 743261 | 3,300 compounds, 1% hits | shares compounds with PLCg1 inh | purified PLC-beta3, fluorogenic substrate fluorescence; in the data active = inhibition above about 11%
Of the large screens only hits and unclear results are named; the others gave an inactive call (follow-up assays come after a bar, where shown). Rule as the data show it, unless noted: active = inhibition above about 9.5%; inactive = the rest.

Cc1ccc(NS(=O)(=O)c2ccc(NC(=O)CSc3ccc(Cl)cc3)cc2)c(C)c1	ADAM17 inh 9.0, PLCg1 inh 13 | ADAM10 ctr 28 | ADAM17 confirm 11 | PLCgamma1 ctr inactive | PLCbeta3 conf inactive
Cn1cc(C=CC(=O)O)c2nccnc21	none (no result: Rce1 inh)
CN1CCN(C(=O)/C(=C/c2ccccc2)c2ccccc2)CC1	ADAM17 inh 8.7, PLCg1 inh 9.8 | ADAM10 ctr inactive | ADAM17 confirm inactive | PLCgamma1 ctr inactive | PLCbeta3 conf inactive
CCn1nc(C)c(/C=N/NC(=S)Nc2ccc(Cl)cc2Cl)c1C	PLC-beta3 inh 12, ADAM17 inh 8.7 | ADAM10 ctr inactive | ADAM17 confirm inactive | PLCgamma1 ctr inactive | PLCbeta3 conf inactive
CCCCCC(=O)N1CC2(CC(c3cccc(NC(=O)COc4ccc(Cl)cc4)c3)=NO2)C[C@@H]1C(N)=O (stereo partly specified)	none
COc1cc(/C=N\NC(=O)c2ccccc2F)ccc1Oc1ccc([N+](=O)[O-])cn1	ADAM17 inh 10.0, PLCg1 inh 9.6 | ADAM10 ctr inactive | ADAM17 confirm inactive | PLCgamma1 ctr inactive | PLCbeta3 conf inactive
C[C@@H]1CN([C@@H](C)CO)C(=O)c2cc(Br)cnc2O[C@H]1CN(C)Cc1cccc(C(=O)O)c1	none (no result: Rce1 inh)
O=C(Cn1c(CO)nc2ccccc21)NCc1ccc2c(c1)OCO2	none (no result: Rce1 inh)
O=C(c1cc(-c2ccncc2)nc2ccccc12)N1CCN(c2ccccn2)CC1	none
Cc1cc(C)cc(NC(=O)c2cccn2-c2ncc(C(F)(F)F)cc2Cl)c1	ADAM17 inh 17, PLCg1 inh 13 | ADAM10 ctr inactive | ADAM17 confirm inactive | PLCgamma1 ctr inactive | PLCbeta3 conf inactive
O=C(N/N=C/c1ccc(N2CCCC2)c([N+](=O)[O-])c1)c1cccnc1	PLC-beta3 inh 16, ADAM17 inh 9.0, PLCg1 inh 18 | ADAM10 ctr 21 | ADAM17 confirm 12 | PLCgamma1 ctr inactive | PLCbeta3 conf inactive
CCOC(=O)C1=C(C(=O)OCC)C2N(Cc3ccc(C(F)(F)F)cc3)c3ccccc3[C@@]23C[C@@H](C(=O)OC)N(S(=O)(=O)c2ccc(OC)cc2)C3=N1 (stereo partly specified)	none (no result: Rce1 inh)
COC(=O)[C@]12C[C@H](CC(=O)NCc3ccc(C)o3)C(=O)N(Cc3ccccc3)C1=C[C@H](C(C)(C)C)O[C@@H]2C	ADAM17 inh 10, PLCg1 inh 10 (no result: Rce1 inh) | ADAM10 ctr inactive | ADAM17 confirm inactive | PLCgamma1 ctr inactive | PLCbeta3 conf inactive
COc1ccc(-c2nc(CCNS(=O)(=O)c3ccc4c(c3)OCCO4)cs2)cc1	none
CN1C(=O)SC(Nc2ccc(F)cc2)C1=O (stereo unspecified)	none
Cc1[nH]nc(-c2ccc(O)cc2O)c1-c1nc2ccccc2s1	none
CCCCn1c(-c2csc3c2CCCC3)n[nH]c1=S	ADAM17 inh 13, PLCg1 inh 15 | ADAM10 ctr inactive | ADAM17 confirm inactive | PLCgamma1 ctr inactive | PLCbeta3 conf inactive
CN(C)CCNc1nc(-c2ccccc2F)c2sccc2n1	none (no result: Rce1 inh)
CC(OC(=O)C1CCN(c2ccc(C(F)(F)F)cn2)CC1)C(=O)Nc1ccc(S(N)(=O)=O)cc1 (stereo unspecified)	none
COc1ccc(C(=S)N2CCN(c3ccccc3C)CC2)cc1	ADAM17 inh 9.4, PLCg1 inh 13 | ADAM10 ctr inactive | ADAM17 confirm inactive | PLCgamma1 ctr inactive | PLCbeta3 conf inactive
O=C(CSc1nc(=O)n2ccccc2n1)NC1CCCCC1	none
CS/C(=C\[N+](=O)[O-])Nc1ccc(Cl)cc1	ADAM17 inh 12, PLCg1 inh 11 | ADAM10 ctr inactive | ADAM17 confirm inactive | PLCgamma1 ctr inactive | PLCbeta3 conf inactive
OCCNc1nc(Nc2ccccc2OC(F)(F)F)nc(N2CCCC2)n1	none
C[C@H](CO)N1C[C@H](C)[C@H](CN(C)S(=O)(=O)c2cn(C)cn2)Oc2ccc(NC(=O)Nc3ccc(C(F)(F)F)cc3)cc2CC1=O	none (no result: Rce1 inh)
